Broadly, the inhibition is the change of the read-out against control, counted positive when it falls.

The campaign covered roughly 330,000 compounds. About 1,900 (0.58%) were called active. Roughly 4% stayed inconclusive and do not appear here. No stated cut-off is given here; in the data, inconclusive means inhibition above about 70% without an active follow-up result; inactive means below that. A selection follows. Entries with a potency or affinity are not part of this list.

This assay in a line: M. tuberculosis growth inhibition, HTS (AID 449762).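 Further: bacterial growth assessed after seven days of incubation.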 The note with it: M. tuberculosis H37Rv growth inhibition, 7H9 media; at 25 µM; stronger effect = higher value.
Consider `CSc1ccc(Cl)c(C(=O)NNC(=O)c2cccs2)c1`, for which the inhibition is 1.28% (inactive).
With `Cc1ccc(OCC(=O)N/N=C/C=C/c2ccco2)cc1`, the inhibition was -6.27% (inactive).
Take `CCOC(=O)N/N=C\C=C\c1ccco1`: the inhibition is -0.79% (inactive).
For the compound `COc1ccc(OC)c2c1cc(C(=O)N[C@H](C(=O)N1CCC(C(=O)O)CC1)C(C)C)n2C`, the inhibition is -15.1% (inactive).
Under `O=C(O)c1ccc(Cl)c(NCc2cccnc2)c1` stands -9.94% (inactive); under `CCCc1cc(=O)[nH]c(SCC(=O)Nc2c(C)cccc2C)n1`, 0.09% (inactive); under `Cc1cc(C(=O)NCCC(C)C)c2ccccc2n1`, -3.78% (inactive).
Consider `C[N+](C)(CCOc1ccccc1)Cc1ccccc1` (tested in a mixture with another compound), for which the inhibition was -1.38% (inactive).
In the case of `CC(C)(C)c1ccc(OCCNCc2ccccc2)cc1`, the inhibition was 14.6% (inactive).
Consider `CN(Cc1ccco1)C(=O)c1ccc(S(=O)(=O)N2CCCCCC2)cc1`, for which the inhibition is 2.26% (inactive).
On to `COc1ccc(COC(=O)c2ccc(C)c(S(=O)(=O)N3CCOCC3)c2)cc1F`, for which the inhibition is -4.83% (inactive).
Turning to `C[n+]1c(-c2ccccc2)cc(-c2ccc(Cl)cc2)cc1-c1ccccc1`, the inhibition is -0.15% (inactive).
`C[n+]1c(-c2ccccc2)cc(-c2ccc(O)cc2)cc1-c1ccccc1`: the inhibition is 3.36% (inactive).
Regarding `COCCCNC(=O)CN(c1cc(C(F)(F)F)ccc1Cl)S(C)(=O)=O`, the inhibition is -8.65% (inactive).
Regarding `COC(=O)c1c(C)nn(-c2ccc(OC(F)(F)F)cc2)c1-c1snnc1C`, the inhibition is 5.4% (inactive).
Consider `COc1ccc(CCN(C)C(=O)C2CC(=O)N(Cc3ccc(C)cc3)C2)cc1OC` (stereo unspecified), for which the inhibition is -4.64% (inactive).
For `O=C1NC2(Nc3ccccc31)C(=O)Nc1ccc(Br)cc12` (stereo unspecified), the inhibition was 6.01% (inactive).
On to `O=C1Nc2ccc(Br)cc2C1(O)c1ccccc1` (stereo unspecified), for which the inhibition is -1.54% (inactive).
As for `O=C(Nc1ccc([N+](=O)[O-])cc1)c1cccc(S(=O)(=O)Nc2ccccn2)c1`, the inhibition is -2.42% (inactive).
Regarding `COc1ccc(-n2cc3ccc([N+](=O)[O-])cc3n2)cc1`, the inhibition was -3.43% (inactive).
Under `O=[N+]([O-])c1cnc2ccccc2c1` stands -7.59% (inactive); under `O=c1c2c([N+](=O)[O-])cc([N+](=O)[O-])cc2nc2ccccn12`, 4.66% (inactive).
To `COc1ccccc1-n1cc2ccc([N+](=O)[O-])cc2n1` belongs -3.35% (inactive); to `C[C@H](CO)N1C[C@H](C)[C@@H](CN(C)Cc2ccncc2)Oc2c(cccc2N(C)C)C1=O`, 2.32% (inactive).
On to `COc1ccc(Cl)cc1NC(=O)CN(C)C(=O)Cn1c(=O)oc2ccccc21`, for which the inhibition is 1.38% (inactive).
To `O=C(c1cc(COc2c(F)cccc2F)on1)N1CCN(C2CCCCC2)CC1` belongs 10.1% (inactive).
